Data published in PubChem BioAssay AID504333 (National Center for Advancing Translational Sciences (NCATS), 2011).
About 16,000 (4.4%) of roughly 360,000 compounds were called active. About 9% were inconclusive and are not listed. Calls come from the whole dose curve; as a rule, active = well fitted inhibition curve with a large enough effect; inconclusive = small, poorly fitted or top-dose-only effect; inactive = no such curve, though single readings can be large or run the other way. What follows is part of a selection rich in actives, with near analogues and random picks from the rest. A call without a number means that no potency is given here.

What follows are molecules tested against Bromodomain adjacent to zinc finger domain protein 2B (Homo sapiens) (UniProt Q9UIF8) (assay: qHTS Assay for Inhibitors of BAZ2B). Conditions: AlphaScreen BAZ2B-H3K14Ac peptide displacement; series mostly up to 114 µM.
Chain of Bromodomain adjacent to zinc finger domain protein 2B (Homo sapiens) (Q9UIF8 whole entry, looked up, the tested form may be a part): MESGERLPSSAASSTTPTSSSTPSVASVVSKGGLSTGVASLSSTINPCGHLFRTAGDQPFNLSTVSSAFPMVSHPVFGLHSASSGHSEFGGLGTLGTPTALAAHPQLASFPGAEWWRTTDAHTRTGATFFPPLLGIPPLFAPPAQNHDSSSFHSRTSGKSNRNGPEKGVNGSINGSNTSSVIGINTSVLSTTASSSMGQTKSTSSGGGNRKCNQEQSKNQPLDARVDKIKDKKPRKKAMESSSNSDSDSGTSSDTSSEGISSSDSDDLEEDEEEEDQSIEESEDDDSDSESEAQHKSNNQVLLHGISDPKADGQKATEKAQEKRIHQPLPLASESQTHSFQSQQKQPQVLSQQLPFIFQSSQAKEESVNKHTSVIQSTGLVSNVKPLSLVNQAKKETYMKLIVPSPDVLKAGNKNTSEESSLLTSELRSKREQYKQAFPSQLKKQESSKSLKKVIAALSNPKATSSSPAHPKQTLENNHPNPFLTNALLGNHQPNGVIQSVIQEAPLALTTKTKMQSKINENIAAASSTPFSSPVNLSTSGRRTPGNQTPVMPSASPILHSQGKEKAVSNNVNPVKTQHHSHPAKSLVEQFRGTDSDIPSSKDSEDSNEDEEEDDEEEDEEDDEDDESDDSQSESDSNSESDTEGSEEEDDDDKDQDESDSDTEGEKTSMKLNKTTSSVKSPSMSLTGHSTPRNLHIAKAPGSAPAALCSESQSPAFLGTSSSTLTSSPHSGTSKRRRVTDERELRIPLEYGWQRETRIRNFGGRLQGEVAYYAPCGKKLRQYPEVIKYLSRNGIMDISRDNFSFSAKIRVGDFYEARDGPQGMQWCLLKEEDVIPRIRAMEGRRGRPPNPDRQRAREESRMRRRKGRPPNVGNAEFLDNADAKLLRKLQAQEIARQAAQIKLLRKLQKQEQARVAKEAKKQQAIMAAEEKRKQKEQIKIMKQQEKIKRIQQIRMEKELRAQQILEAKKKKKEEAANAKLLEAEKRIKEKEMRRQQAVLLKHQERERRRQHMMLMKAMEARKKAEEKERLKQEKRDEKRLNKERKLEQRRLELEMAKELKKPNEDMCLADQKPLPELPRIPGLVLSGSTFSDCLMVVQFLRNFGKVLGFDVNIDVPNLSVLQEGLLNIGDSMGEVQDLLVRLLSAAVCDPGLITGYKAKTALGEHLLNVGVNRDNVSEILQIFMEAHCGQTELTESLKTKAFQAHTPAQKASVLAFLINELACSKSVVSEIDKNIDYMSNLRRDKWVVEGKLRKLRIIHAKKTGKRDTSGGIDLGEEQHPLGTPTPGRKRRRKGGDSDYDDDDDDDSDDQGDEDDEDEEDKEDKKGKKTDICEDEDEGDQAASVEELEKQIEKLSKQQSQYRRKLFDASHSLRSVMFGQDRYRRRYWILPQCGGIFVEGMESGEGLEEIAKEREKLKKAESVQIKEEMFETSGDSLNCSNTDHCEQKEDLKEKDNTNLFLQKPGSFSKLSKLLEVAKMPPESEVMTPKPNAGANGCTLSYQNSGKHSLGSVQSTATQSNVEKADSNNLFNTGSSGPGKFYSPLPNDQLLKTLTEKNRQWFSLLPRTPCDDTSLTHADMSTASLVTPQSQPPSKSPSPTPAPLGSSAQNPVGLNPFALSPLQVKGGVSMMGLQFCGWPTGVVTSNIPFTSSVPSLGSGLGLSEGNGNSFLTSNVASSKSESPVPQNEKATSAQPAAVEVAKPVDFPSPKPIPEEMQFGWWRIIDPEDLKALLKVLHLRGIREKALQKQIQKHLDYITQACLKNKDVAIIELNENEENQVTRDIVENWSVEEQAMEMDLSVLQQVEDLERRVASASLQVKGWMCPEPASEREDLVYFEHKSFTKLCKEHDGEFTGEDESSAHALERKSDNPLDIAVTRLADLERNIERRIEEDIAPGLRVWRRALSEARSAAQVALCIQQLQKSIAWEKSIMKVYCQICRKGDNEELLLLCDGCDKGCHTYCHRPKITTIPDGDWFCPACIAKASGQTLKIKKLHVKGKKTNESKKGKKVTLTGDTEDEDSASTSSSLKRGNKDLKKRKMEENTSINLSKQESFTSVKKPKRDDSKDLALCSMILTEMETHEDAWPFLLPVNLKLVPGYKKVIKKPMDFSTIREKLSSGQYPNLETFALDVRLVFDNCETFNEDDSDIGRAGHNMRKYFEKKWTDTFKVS
How it was run: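 Compounds, titrated to a top concentration of 110 uM, were incubated 30 min at room temperature with preformed BAZ2B/acetyl-K14 H3 peptide complex (50 nM each). Proximity signal was measured by AlphaScreen after 20 min with beads.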
Note: nearly all actives have a fitted effect of over 60% in size.
Potency is the fitted concentration of half-maximal effect.

Compound | Potency
COc1ccc2c(C)c(CCC(=O)NCc3ccc(OC)c(OC)c3)c(=O)oc2c1 | inactive
CCC(=O)N1c2ccccc2CC1C(=O)N1CCN(c2ccccc2)CC1 (stereo not drawn) | inactive
Cc1nn(-c2nc(-c3ccccc3)cc(C(F)(F)F)n2)c(C)c1Cl | inactive
Cc1ccc(Cl)cc1NC(=O)CCS(=O)(=O)c1ccc(Br)s1 | inactive
CCn1cc2nc(SCc3ccccc3Cl)n(CCc3ccccc3)c(=O)c2n1 | inactive
CCOC(=O)c1ccc2c(c1)N(Cc1cccc(OC)c1)C(=O)c1ccccc1S2(=O)=O | inactive
CCOc1ccc(NCCC(=O)c2ccc3c(c2)OCO3)cc1 | 39.8 µM (active)
C=CS(=O)c1sc(Cl)c(N2CCOCC2)c1[N+](=O)[O-] (stereo not drawn) | 39.8 µM (active)
C#CCOCCOCCOCCNc1nc(N2CCN(C(=O)[C@H](CCCCN)n3cc(CCC(=O)O)nn3)CC2)nc(N2CCN(C(=O)[C@H](CCCCN)n3cc(CC(C)O)nn3)CC2)n1 (stereo partly drawn) | inactive
Cc1sc2ncn(CC(=O)N3CCN(c4ccc(F)cc4)CC3)c(=O)c2c1S(=O)(=O)N1CCN(c2ncccn2)CC1 | inactive
CCOc1ccc(-c2cc3nc(C4CCN(C(=O)OC(C)(C)C)CC4)c(C(=O)Nc4cccc(CC)c4)cn3n2)cc1 | inactive
Cc1ccc(-c2nc3ccccn3c2Nc2c(C)cccc2C)o1 | 28.2 µM (active)
Cc1cc(C(=O)NNC(=S)Nc2ccccc2C)cs1 | inactive
CN(Cc1ccccc1)c1ccc(-c2nc(-c3ccccc3)no2)cc1[N+](=O)[O-] | inactive
O=C(NCc1ccc(F)cc1)c1ccc(Cn2c(SCc3ccc(F)cc3)nc3cccnc32)cc1 | inactive
O=C(NCCCO)C(=O)Nc1c2c(nn1-c1ccc(F)cc1)CSC2 | inactive
COc1cc(C(=O)NCCc2csc3nc(-c4ccccc4C)nn23)cc(OC)c1OC | inactive
CCNCCC(=O)N1c2ccccc2Sc2ccc(NC(=O)OCC)cc21 | inactive
CCc1ccc(OCC2c3cc(OC)c(OC)cc3CCN2C(C)=O)cc1 (stereo not drawn) | inactive
Cc1ccc(-c2cn3c(n2)sc2cc(C(=O)NCc4cccs4)ccc23)c(C)c1 | inactive
CCOC(=O)c1[nH]c(C)c(CCC(=O)N2CCN(c3ccccc3)CC2)c1C | inactive

Compound | Potency
Cn1c(SCc2ccc(F)cc2)nnc1-c1ccncc1 | inactive
Cc1cc(C(=O)N/N=C/c2cc([N+](=O)[O-])cc(C)c2O)n[nH]1 | 25.1 µM (active)
Cc1cc(C(=O)Nc2nnc(C3CC3)s2)c(C)s1 | inactive
CCn1c(SCc2cccc(C(=O)O)c2)nnc1-c1ccc(Cl)cc1 | inactive
COc1cccc(-n2c(=S)sc3c(=O)n(-c4ccccc4C)c(SCC(=O)O)nc32)c1 | inactive
O=C(NCc1ccccc1)c1cc(-c2cccc(Cl)c2)on1 | inactive
CC(C)Oc1ccc(NC(=O)c2cc3ccccc3o2)cc1 | inactive
CCC(C(=O)Nc1cc(OC)ccc1OC)n1c(=O)c(C(F)(F)F)nc2ccccc21 (stereo not drawn) | inactive
Cc1n[nH]c(=O)n1-c1ccc(Oc2ccccc2)cc1 | inactive
S=c1[nH]nc(-c2ccncc2)n1/N=C/c1ccccc1Cl | inactive
COc1ccc(OC)c(NC(=O)CN2CCCN(Cc3cc(C)ccc3C)S2(=O)=O)c1 | inactive
Cc1ccc(CN2CCN(/N=C/c3ccco3)CC2)c(C)c1 | 50.1 µM (active)
Cc1ccc2ncc(C(=O)Nc3ccc(OC(F)(F)F)cc3)c(=O)n2c1 | inactive
COc1c(O)cc2oc(-c3ccc(O)c(O)c3)cc(=O)c2c1O | 50.1 µM (active)
S=C(Nc1cccc(Cl)c1)Nc1ccc2c(c1)OCCO2 | inactive
CCC(=O)Nc1c(C(=O)N2CCN(c3ccc(F)cc3)CC2)oc2ccccc12 | inactive
Cc1cc(N2CCN(S(=O)(=O)c3ccc(C)c(C)c3)CC2)c2ccccc2n1 | inactive
Oc1c(C(c2ccccc2Cl)N2CCOCC2)sc2nc(-c3ccco3)nn12 (stereo not drawn) | inactive
O=C(c1cc2c(s1)CCC2)N1CCN(c2ccccc2)CC1 | 56.2 µM (active)
C=CCCC(=O)Nc1nc(C)c(-c2csc(Nc3ccc(Cl)cc3)n2)s1 | 44.7 µM (active)
O=[N+]([O-])c1c(NCCO)cc(Sc2nc3ccccc3s2)c2nonc12 | inactive

Compound | Potency
COc1ccccc1CNC(=O)C(Cc1ccccc1)NS(=O)(=O)c1ccc2c(c1)oc(=O)n2C (stereo not drawn) | inactive
N#Cc1ccccc1CN1C(=O)S/C(=C/c2cccn2-c2cccc(C(=O)O)c2)C1=O | 25.1 µM (active)
CCOC(=O)c1c(NC(=O)/C(C#N)=C/c2ccccc2)sc2c1CCC2 | inactive
N#Cc1nc(-c2cccc3ccccc23)oc1N | inactive
Oc1ccc(N=Nc2nccs2)c(O)c1 | 25.1 µM (active)
O=C(CN1CCCC1)N1CCN(c2ccccc2)CC1 | inactive
CCC1=NN2C(=N)/C(=C/c3cc(C)n(-c4ccccc4)c3C)C(=O)N=C2S1 | inactive
Cc1ccc(COC(=O)CN2C(=O)NC3(CCCC3)C2=O)cc1 | inactive
COc1ccccc1Nc1c2c(nc3ccc(NC(=O)/C=C/c4cc(OC)c(OC)c(OC)c4)cc13)CCCC2 | 11.2 µM (active)
COc1ccc(OC)c(-c2nc(C(N)=O)c3c(n2)n(-c2ccc4c(c2)OCO4)c(=O)n3C)c1 | inactive
Cn1nnnc1SCCCNCc1cccc(OCc2ccc(Cl)cc2)c1 | inactive
COc1ccc(-c2cn3nc(N4CCC(C(=O)Nc5cccc(C)c5C)CC4)sc3n2)cc1 | inactive
CCN1CCN(c2ncc3c(n2)CC(c2ccccc2O)CC3=O)CC1 (stereo not drawn) | inactive
CCn1c(SCC(=O)NC2CC2)nnc1-c1ccncc1 | inactive
COc1ccc(CNC(=O)Cn2nnc(-c3ccccc3F)n2)cc1 | inactive
CCOc1ccccc1CNC(=O)c1cnc2c(-c3ccc(OCC)c(OCC)c3)c(C)nn2c1C | inactive
COc1ccc(Cn2c(C(=O)O)c(CNCc3cccc(OC)c3)c3ccc(C)cc32)cc1 | inactive
CCc1ccc(NC(=O)CCCc2nnc3n(CCCOC)c(=O)c4sccc4n23)cc1 | inactive
CCCS(=O)(=O)Nc1cccc(-c2cn3ccsc3n2)c1 | inactive
CC(CNC(=O)c1nnc(Cc2cccc(F)c2)o1)c1ccccc1 (stereo not drawn) | inactive
COc1ccc(C2C(=O)N(C3CCCCCC3)CC(=O)N2CCc2ccc(Cl)cc2)cc1OC (stereo not drawn) | inactive
